Drawing on PubChem BioAssay (NCI), this text covers growth for 15 compounds.

About 83,000 compounds went through this panel and 20% of them were active in at least one assay; those are over-represented in the sample as a whole.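 Plates (96-well) were seeded with cells, treated with compound at one concentration, and incubated for 48 hours before percent growth was determined.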 Unmarked numbers belong to inactive results. Active and inactive are the calls of the source. The calls were made as follows: active = growth percent below 10; inactive = the rest.

Test in all cases: NCI-60 one-dose screen, 48 h (100 = growth as untreated, 0 = no growth, -100 = all killed)
What all share (conditions): 10 µM unless noted

Assay [1] relates to SR leukemia.
Assay [2] deals with RPMI-8226 leukemia.
Assay [3] relates to OVCAR-8 ovarian.
For assay [4], the system named is OVCAR-5 ovarian.
Assay [5] relates to OVCAR-4 ovarian.
The test system of assay [6] is SK-OV-3 ovarian.
The test system of assay [7] is IGROV1 ovarian.
The subject of assay [8] is OVCAR-3 ovarian.
In assay [9] the test system is HS 578T breast.
For assay [10], the system named is NCI/ADR-RES ovarian.
Assay [11] relates to T-47D breast.
For assay [12], the system named is BT-549 breast.
The test system of assay [13] is MDA-MB-435 melanoma.
Assay [14] relates to SW-620 colon.
The test system of assay [15] is MCF7 breast.
Assay [16] relates to HCT-116 colon.
The test system of assay [17] is HCC-2998 colon.
The test system of assay [18] is KM12 colon.

Take `COc1ccc(/C=C2\CN(C(=O)C(Cl)Cl)C/C(=C\c3ccc(OC)c(OC)c3)C2=O)cc1OC`: the growth in [1] was 6.16% (active); in assay [2], -5.84% (active); in assay [3], 19.1%; in assay [4], 10.6%; in [5] it was 19.8%; in [6], 48.3%. For the same compound, the growth is -43.9% (active) in assay [7]; -16.6% (active) in assay [8]; 21.1% in assay [9]; 13.7% in [10]; 0.33% (active) in assay [11]; -41% (active) in assay [12]. Also, the growth in assay [13] was -34.3% (active); in assay [14] it was -41.4% (active); in [15] it was 0.517% (active); in assay [16], -83.6% (active); in assay [17], -95.5% (active); in assay [18], -49.7% (active).

In the case of `O=C1/C(=C/c2ccc(Cl)cc2)CN(C(=O)C(Cl)Cl)C/C1=C\c1ccc(Cl)cc1`, the growth in assay [1] is -8.06% (active); in assay [2], -28.6% (active); in [3] it was -3.39% (active); in [4], -61.8% (active); in assay [5] it was 1.03% (active); in assay [6], -7.85% (active). In addition, the growth in assay [7] was -76.3% (active); in assay [8], -97.9% (active); in assay [9] it was -8.2% (active); in [10] it was -2.96% (active); in assay [11] it was -58.3% (active); in assay [12] it was -82.6% (active). For the same compound, the growth in assay [13] is -95.3% (active); in assay [14] it was -78.9% (active); in [15], -70.8% (active); in assay [16] it was -86.6% (active); in assay [17] it was -91.8% (active); in [18] it was -81.9% (active).

For the compound `C[C@H](c1nc2ccc(C#N)cc2[nH]1)[C@H]1CC[C@H]2[C@@H]3CCC4=CC(=O)CC[C@]4(C)[C@H]3CC[C@]12C`, the growth in assay [1] was 34.6%; in assay [2], 20.3%; in assay [3], 79.6%; in [4], 85.3%; in assay [5], 46%; in assay [6], 80%. Besides, the growth in assay [7] was 66.9%; in assay [8] it was 72.1%; in assay [9], 63.4%; in [10], 67.5%; in assay [11] it was 29.4%; in assay [12] it was 58.9%. Further, the growth in assay [14] was 89.1%; in [15], 59.5%; in [16], 49.7%; in assay [17] it was 67.4%; in assay [18] it was 68.9%.

Regarding `CC(C)(C)CC(C)(C)Nc1c(-c2c(O)c3ccccc3oc2=O)nc2sc3ccccc3n12`, the growth is 30.3% in assay [1]; 8.98% (active) in assay [2]; 22.2% in assay [3]; 66.9% in [4]; 41.9% in [5]; 30.4% in assay [6]. The growth is 29.5% in assay [7]; 55.2% in assay [8]; 30.1% in assay [9]; 40.1% in assay [10]; 15.9% in [11]; 51.9% in assay [12]. For the same compound, the growth is 47.9% in assay [13]; 21.3% in assay [14]; 28.9% in [15]; 29.6% in assay [16]; 52.6% in [17]; 45.1% in assay [18].

`CCN(CC)CCOc1ccc(Nc2ncc3cc(-c4c(Cl)cccc4Cl)c(=O)n(CCOC)c3n2)cc1`: the growth in assay [1] is -30.8% (active); in [2], 2.23% (active); in assay [3], 9.23% (active); in assay [4], 2.15% (active); in assay [5], 35.3%; in [6] it was 2.93% (active). Further, the growth in [7] was -21.9% (active); in [8] it was -22% (active); in [9] it was 8.49% (active); in assay [10], 6.66% (active); in [11] it was 29.4%; in [12], -15.1% (active). In addition, the growth is 1.33% (active) in [13]; 7.96% (active) in assay [14]; 17.2% in [15]; -40.6% (active) in assay [16]; 9.52% (active) in assay [17]; 15.9% in assay [18].

Take `Cc1nn(C)c2ncnc(N/N=C/c3cccc(O)c3O)c12`: the growth was 7.79% (active) in [1]; -8.14% (active) in assay [2]; 18.2% in [3]; 41.8% in assay [4]; 22% in assay [5]; 9.76% (active) in [6]. Moreover, the growth in assay [7] was 15.4%; in assay [8] it was 25.5%; in assay [9], 52.3%; in [10] it was 11.9%; in assay [11], 19%; in [12], 30.8%. In addition, the growth in assay [13] is 24.4%; in assay [14], 26.7%; in [15], 15%; in assay [16], 18%; in assay [17], 38.2%; in assay [18], 21.5%.

As to `CC(C)(C)c1ccc(S(=O)(=O)Oc2ccc(-c3sc4cc(OS(=O)(=O)c5ccc(C(C)(C)C)cc5)ccc4c3C(=O)c3ccc(OCCN4CCCCC4)cc3)cc2)cc1`, the growth in assay [1] is 104%; in assay [2], 93.6%; in assay [3], 115%; in assay [4] it was 99.4%; in assay [5] it was 97.1%; in assay [6], 88.8%. The growth in assay [7] was 101%; in assay [8], 102%; in assay [9], 104%; in [10], 97.9%; in assay [11], 79.1%; in assay [12], 97.7%. Also, the growth is 100% in assay [13]; 101% in [14]; 96.8% in assay [15]; 91.6% in [16]; 98.1% in [17]; 95.5% in assay [18].

For the compound `O=C(NNc1nc2cc(F)ccc2n2c(CN3CCOCC3)ccc12)c1ccccc1`, the growth was 3.49% (active) in assay [1]; 10.9% in [2]; 13.1% in [3]; 28.9% in assay [4]; -14.9% (active) in assay [5]; 27.5% in [6]. The growth in assay [7] is 3.07% (active); in [8], -8.34% (active); in assay [9], 57.9%; in [10], 5.25% (active); in [11], 11.8%; in assay [12], 25.7%. The growth in assay [13] was 27.3%; in assay [14], -1.14% (active); in [15], -6.31% (active); in [16], 0.232% (active); in assay [17] it was 32.8%; in [18] it was 12.2%.

Consider `Cc1nc2ccccc2c(/C=C/c2ccc(F)cc2)c1C(=O)/C=C/c1ccccc1`, for which the growth in assay [1] was 8.92% (active); in [2], 1.46% (active); in assay [3], 2.09% (active); in [4], -22% (active); in assay [5], 36.4%; in assay [6] it was 56%. Also, the growth in assay [7] is 13.6%; in assay [8], -15.4% (active); in [9], 22.4%; in [10] it was 2.57% (active); in assay [11], 10.9%; in [12], 30.7%. Further, the growth in [13] was -9.7% (active); in assay [14] it was -1.98% (active); in assay [15] it was 11.4%; in [16], -69.9% (active); in assay [17] it was 22%; in [18] it was 11.9%.

Turning to `c1ccc(Nc2nc3c(s2)CCc2c[nH]cc2-3)nc1`, the growth in assay [1] is 75.8%; in assay [2] it was 89%; in assay [3], 90.7%; in assay [4], 108%; in assay [5] it was 78%; in assay [6] it was 83.7%. Moreover, the growth in assay [7] was 86.2%; in assay [8] it was 74.1%; in assay [9], 96%; in [10], 92.7%; in assay [11], 11%; in assay [12], 95.4%. Besides, the growth in assay [14] is 102%; in assay [15] it was 65.1%; in assay [16] it was 72.2%; in assay [17], 103%; in [18], 92.3%.

`C=C(C)[C@@H]1CC[C@]2(C(=O)N3CCN(C)CC3)CC[C@]3(C)[C@H](CC[C@@H]4[C@@](C)(CCC(=O)O)[C@H](C(=C)C)CC[C@]43C)[C@@H]12`: the growth in [1] was 56.9%; in assay [2], 58.6%; in assay [3], 88.9%; in assay [4], 111%; in assay [5], 97%; in [6], 89.6%. In addition, the growth in assay [7] is 104%; in [8], 88.8%; in assay [9], 86.7%; in assay [10], 92.4%; in assay [11], 85.7%; in assay [12], 96.8%. The growth in [13] is 93.6%; in assay [14], 99.7%; in [15] it was 82.8%; in assay [16] it was 68.2%; in assay [17], 93.8%; in assay [18] it was 68.7%.

For `CCOC(=O)C#Cc1c(C(=O)OCC)nnn1[C@@H]1O[C@H](COC)[C@@H](OC)[C@H]1OC`, the growth in [1] was 8.26% (active); in assay [2] it was 62.5%; in [3], 104%; in assay [4], 90.1%; in assay [5], 73.5%; in assay [6], 92.6%. For the same compound, the growth in assay [7] was 95.1%; in assay [8] it was 15.5%; in [9], 97%; in assay [10], 109%; in assay [11], 15.2%; in assay [12], 98.7%. Further, the growth is 98.7% in [13]; -38.7% (active) in assay [14]; 8.52% (active) in assay [15]; 84% in assay [16]; 128% in [17]; 105% in assay [18].

On to `N#Cc1nn(-c2cc(=O)[nH]c3ccc(Br)cc23)c(N)c1C#N`, for which the growth in [1] is -14.2% (active); in [2], -29.7% (active); in assay [3], 96%; in assay [4], 103%; in [5], 81.6%; in assay [6], 69.1%. Further, the growth in assay [7] was 90.5%; in assay [8] it was 103%; in assay [9], 88.6%; in [10], 102%; in assay [11], 56.1%; in assay [12] it was 85.1%. For the same compound, the growth was 95.5% in assay [13]; 83.5% in assay [14]; 104% in [15]; 85.7% in assay [16]; 78.5% in [17]; 109% in [18].

In the case of `COc1cc(/C=N/NC(=O)c2ccc(-n3cc(-c4ccccc4)nn3)cc2)cc(OC)c1OC`, the growth in assay [1] was 55.4%; in assay [2], 24%; in assay [3] it was 49%; in assay [4], 105%; in [5], 45.8%; in [6] it was 73.7%. The growth in assay [7] is 57%; in assay [8] it was 93%; in assay [9], 53.1%; in assay [10], 80.8%; in assay [11], 59.8%; in assay [12], 53.8%. Also, the growth was 33.1% in assay [13]; 64.8% in [14]; 14.1% in assay [15]; 89.5% in assay [16]; 84.3% in assay [17]; 53.1% in [18].

For `COc1ccc(Oc2ccc(/C=C/C(=O)c3ccc(OC)c(OC)c3)cc2)cc1`, the growth was 50.9% in [1]; 54.7% in [2]; 73.8% in assay [3]; 112% in [4]; 62.8% in assay [5]; 97.3% in [6]. The growth was 85.5% in assay [7]; 86.7% in assay [8]; 88.2% in [9]; 83.4% in assay [10]; 60.8% in assay [11]; 85.3% in assay [12]. Moreover, the growth in assay [13] is 90.3%; in [14] it was 83.9%; in assay [15], 56.3%; in assay [16] it was 69.3%; in [17], 104%; in assay [18] it was 79%.
